# Assay results as given in PubChem BioAssay (EPA / NIEHS).
# Records with an inconclusive call do not appear. Calls of active or inactive are those of the source. Rule for the calls: active = hit-call score of the fitted dose curve at least 0.9, where 1 is the maximum; inconclusive = response in the unintended direction; inactive = score below 0.9.
# Tests used:
# [1] = biological target: Collagenase 3 (Homo sapiens) (UniProt P45452); assay: NVS_ENZ_hMMP13: NovaScreen (NVS) Enzymatic Assay for human Matrix Metalloproteinase-13 (MMP13) (AID 2283182)
# Summary of the method: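 Recombinant MMP13 cleaving fluorescent substrate, cell-free, measured 1 h after dosing. Primary duplicate screen at 25 uM; actives tested in concentration-response up to 50 uM; loss of signal relative to DMSO.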
# [2] = biological target: human Matrix Metalloproteinase-2 (MMP2), MMP2 (gene 4313) (UniProt P08253); assay: NVS_ENZ_hMMP2: NovaScreen (NVS) Enzymatic Assay for human Matrix Metalloproteinase-2 (MMP2) (AID 2283184)
# Summary of the method: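 Cell-free recombinant MMP2 activity with a fluorescent substrate, read 1 h after dosing. Primary screen in duplicate at 25 uM; actives then run in concentration series; loss of signal fitted versus DMSO.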
# [3] = biological target: human Matrix Metalloproteinase-9 (MMP9), MMP9 (gene 4318) (UniProt P14780); assay: NVS_ENZ_hMMP9: NovaScreen (NVS) Enzymatic Assay for human Matrix Metalloproteinase-9 (MMP9) (AID 2283190);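 note: cell-free recombinant MMP9 protease activity read by fluorescent substrate signal; active means inhibition seen as loss of fluorescence signal versus DMSO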
# Summary of the method: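 Extracted enzyme, fluorescent substrate, 1 h post-dose read. Single conc 25 uM in duplicate, then concentration series for actives. Activity = signal loss relative to DMSO negative control.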
# [4] = biological target: Mitogen-activated protein kinase 3 (Homo sapiens) (UniProt P27361); assay: NVS_ENZ_hMAPK3: NovaScreen (NVS) Enzymatic Assay for human Mitogen-Activated Protein Kinase 3 (MAPK 3) (AID 2283177)
# Summary of the method: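 Cell-free enzymatic assay with recombinant protein and specific substrate; fluorescence and electrophoretic mobility shift read-out 1 h after dosing. Primary screen duplicate at 25 uM; actives then run in concentration-response up to 50 uM, loss of signal versus DMSO.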
# [5] = biological target: human Matrix Metalloproteinase-3 (MMP3), MMP3 (gene 4314) (UniProt P08254); assay: NVS_ENZ_hMMP3: NovaScreen (NVS) Enzymatic Assay for human Matrix Metalloproteinase-3 (MMP3) (AID 2283185)
# Summary of the method: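 Cell-free recombinant human MMP3 activity, fluorescence intensity read 1 h after dosing. Primary screen duplicate at 25 uM, actives retested in concentration series; loss of signal vs DMSO baseline.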
# [6] = biological target: human MET Proto-Oncogene, Receptor Tyrosine Kinase (MET), MET (gene 4233) (UniProt P08581); assay: NVS_ENZ_hMet: NovaScreen (NVS) Enzymatic Assay for human MET Proto-Oncogene, Receptor Tyrosine Kinase (MET) (AID 2283180)
# Summary of the method: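 Cell-free MET kinase assay using recombinant protein and fluorescent substrate, with mobility-shift separation; read 1 h after dosing. Primary duplicate at 25 uM; actives in singleton concentration-response to 50 uM maximum. Signal loss versus DMSO.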
# [7] = biological target: human p21 Activated Kinase 4 (PAK4), PAK4 (gene 10298) (UniProt O96013); assay: NVS_ENZ_hPAK4: NovaScreen (NVS) Enzymatic Assay for human p21 Activated Kinase 4 (PAK4) (AID 2283189)
# Summary of the method: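 Cell-free recombinant human PAK4 activity assay; fluorescent substrate and product separated by electrophoretic mobility shift, read 1 h after dosing. Initially tested in duplicate at 25 uM, relative to DMSO baseline.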
# [8] = biological target: human Matrix Metalloproteinase-1 (MMP1), MMP1 (gene 4312) (UniProt P03956); assay: NVS_ENZ_hMMP1: NovaScreen (NVS) Enzymatic Assay for human Matrix Metalloproteinase-1 (MMP1) (AID 2283181)
# Summary of the method: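 Human MMP1 enzyme activity measured by fluorescence 1 h after dosing, cell-free, with a specific substrate. Screened in duplicate at 25 uM; hits (e.g. 30% inhibition) run in concentration-response up to 50 uM; loss of signal versus DMSO.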
# [9] = biological target: human Matrix Metalloproteinase-7 (MMP7), MMP7 (gene 4316) (UniProt P09237); assay: NVS_ENZ_hMMP7: NovaScreen (NVS) Enzymatic Assay for human Matrix Metalloproteinase-7 (MMP7) (AID 2283183)
# Protocol: NVS_ENZ_hMMP7 is a biochemical, single-readout assay that uses extracted gene-proteins in a cell-free assay. Measurements were taken 1 hour after chemical dosing in a 96-well plate.NVS_ENZ_hMMP7 is one of one assay component(s) measured or calculated from the NVS_ENZ_hMMP7 assay. It is designed to make measurements of enzyme activity, a form of enzyme reporter, as detected with fluorescence intensity signals by Fluorescence technology.Data from the assay component NVS_ENZ_hMMP7 was analyzed into 1 assay endpoint. This assay endpoint, NVS_ENZ_hMMP7, was analyzed in the positive analysis fitting direction relative to DMSO as the negative control and baseline of activity. Using a type of enzyme reporter, loss-of-signal activity can be used to understand changes in the enzymatic activity as they relate to the gene MMP7. Furthermore, this assay endpoint can be referred to as a primary readout, because this assay has produced multiple assay endpoints where this one serves a enzymatic activity function. To generalize the intended target to other relatable targets, this assay endpoint is annotated to the protease intended target family, where the subfamily is matrix metalloproteinase.
# Binding assays used specific radioligands (tritiated, iodinated) with non-radioactive competitive displacement ligands in agonist or antagonist protocols (as indicated) and various reference compounds and inhibitors to titrate specific binding to receptors and transporters. Most enzyme assays (CYPs, kinases, phosphatases, proteases, HDACs) used recombinant protein and specific substrates (fluorescence mostly, some colorimetric and radioactive) and inhibitors, followed by a biochemical separation of substrate and product. All assays for the biochemical HTS were initially run in duplicate at a single concentration (10 uM for CYP450 assays and 25 uM for all others). Assay-chemical combinations meeting a pre-defined threshold (e.g., 30% inhibition and other criteria defined below) were then run in singleton concentration-response format with maximum concentration of 20 uM for CYPs and 50 uM for all others. Each assay was run with positive and negative controls, and concurrent controls on every plate. The follow-up (secondary) screen tested active chemical-pairs in concentration series, as well as a few additional assays not tested in the primary screen, some selected negative inactives, and several cases re-run in the concentration series for confirmatory purposes.
# [10] = biological target: human NIMA (Never In Mitosis Gene A)-Related Kinase 2 (NEK2), NEK2 (gene 4751) (UniProt P51955); assay: NVS_ENZ_hNEK2: NovaScreen (NVS) Enzymatic Assay for human NIMA (Never In Mitosis Gene A)-Related Kinase 2 (NEK2) (AID 2283188)
# Protocol: NVS_ENZ_hNEK2 is a biochemical, single-readout assay that uses extracted gene-proteins in a cell-free assay. Measurements were taken 1 hour after chemical dosing in a 384-well plate.NVS_ENZ_hNEK2 is one of one assay component(s) measured or calculated from the NVS_ENZ_hNEK2 assay. It is designed to make measurements of enzyme activity, a form of enzyme reporter, as detected with fluorescence intensity signals by Fluorescence and electrophoretic mobility shift technology.Data from the assay component NVS_ENZ_hNEK2 was analyzed into 1 assay endpoint. This assay endpoint, NVS_ENZ_hNEK2, was analyzed in the positive analysis fitting direction relative to DMSO as the negative control and baseline of activity. Using a type of enzyme reporter, loss-of-signal activity can be used to understand changes in the enzymatic activity as they relate to the gene NEK2. Furthermore, this assay endpoint can be referred to as a primary readout, because this assay has produced multiple assay endpoints where this one serves a enzymatic activity function. To generalize the intended target to other relatable targets, this assay endpoint is annotated to the kinase intended target family, where the subfamily is serine/threonine kinase. […]
# Sequence of human Matrix Metalloproteinase-2 (MMP2), MMP2 (gene 4313) (P08253 whole entry, looked up): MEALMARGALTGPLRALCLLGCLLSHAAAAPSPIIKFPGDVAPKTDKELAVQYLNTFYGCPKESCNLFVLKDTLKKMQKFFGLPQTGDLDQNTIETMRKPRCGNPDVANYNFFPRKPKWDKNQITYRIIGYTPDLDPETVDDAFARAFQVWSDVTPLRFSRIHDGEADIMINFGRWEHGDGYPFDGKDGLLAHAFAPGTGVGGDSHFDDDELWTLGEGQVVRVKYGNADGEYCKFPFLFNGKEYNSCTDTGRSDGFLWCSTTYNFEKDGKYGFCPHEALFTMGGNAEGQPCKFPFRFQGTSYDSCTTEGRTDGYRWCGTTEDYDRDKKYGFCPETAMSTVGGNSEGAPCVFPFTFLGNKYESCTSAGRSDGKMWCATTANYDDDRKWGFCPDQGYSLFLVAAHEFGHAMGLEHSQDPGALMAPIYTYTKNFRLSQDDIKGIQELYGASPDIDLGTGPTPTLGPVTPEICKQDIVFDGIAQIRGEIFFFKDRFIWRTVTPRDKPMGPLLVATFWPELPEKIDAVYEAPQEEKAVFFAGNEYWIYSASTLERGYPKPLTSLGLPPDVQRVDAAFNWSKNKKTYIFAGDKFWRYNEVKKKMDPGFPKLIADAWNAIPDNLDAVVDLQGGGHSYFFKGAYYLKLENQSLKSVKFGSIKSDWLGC
# Sequence of human Matrix Metalloproteinase-9 (MMP9), MMP9 (gene 4318) (P14780 whole entry, looked up): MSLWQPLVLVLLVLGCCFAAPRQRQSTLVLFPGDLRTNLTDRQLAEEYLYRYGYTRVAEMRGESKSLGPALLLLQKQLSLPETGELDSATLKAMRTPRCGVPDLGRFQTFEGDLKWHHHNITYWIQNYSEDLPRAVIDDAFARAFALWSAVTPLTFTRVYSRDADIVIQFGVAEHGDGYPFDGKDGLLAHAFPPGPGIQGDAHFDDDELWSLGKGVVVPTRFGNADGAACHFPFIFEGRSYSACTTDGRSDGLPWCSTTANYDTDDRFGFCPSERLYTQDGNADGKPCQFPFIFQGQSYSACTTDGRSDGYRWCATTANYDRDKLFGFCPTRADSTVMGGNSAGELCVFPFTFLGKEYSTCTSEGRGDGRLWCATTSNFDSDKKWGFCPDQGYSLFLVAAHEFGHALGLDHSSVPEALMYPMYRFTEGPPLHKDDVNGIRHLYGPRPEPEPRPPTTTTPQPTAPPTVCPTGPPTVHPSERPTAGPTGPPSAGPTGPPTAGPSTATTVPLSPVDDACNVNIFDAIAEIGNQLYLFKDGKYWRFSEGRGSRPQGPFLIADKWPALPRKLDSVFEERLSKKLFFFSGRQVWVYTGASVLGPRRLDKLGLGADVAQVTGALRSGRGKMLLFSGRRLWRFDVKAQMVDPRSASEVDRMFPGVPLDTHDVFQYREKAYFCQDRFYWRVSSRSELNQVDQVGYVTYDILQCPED
# Sequence of human Matrix Metalloproteinase-7 (MMP7), MMP7 (gene 4316) (P09237 whole entry, looked up): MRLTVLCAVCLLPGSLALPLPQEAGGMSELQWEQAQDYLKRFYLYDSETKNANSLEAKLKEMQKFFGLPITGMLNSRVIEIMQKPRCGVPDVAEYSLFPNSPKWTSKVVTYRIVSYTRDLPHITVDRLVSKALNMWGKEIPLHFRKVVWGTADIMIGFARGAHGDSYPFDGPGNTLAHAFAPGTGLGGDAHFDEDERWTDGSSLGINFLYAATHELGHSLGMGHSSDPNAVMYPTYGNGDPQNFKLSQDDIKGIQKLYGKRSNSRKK
# Sequence of human Matrix Metalloproteinase-1 (MMP1), MMP1 (gene 4312) (P03956 whole entry, looked up): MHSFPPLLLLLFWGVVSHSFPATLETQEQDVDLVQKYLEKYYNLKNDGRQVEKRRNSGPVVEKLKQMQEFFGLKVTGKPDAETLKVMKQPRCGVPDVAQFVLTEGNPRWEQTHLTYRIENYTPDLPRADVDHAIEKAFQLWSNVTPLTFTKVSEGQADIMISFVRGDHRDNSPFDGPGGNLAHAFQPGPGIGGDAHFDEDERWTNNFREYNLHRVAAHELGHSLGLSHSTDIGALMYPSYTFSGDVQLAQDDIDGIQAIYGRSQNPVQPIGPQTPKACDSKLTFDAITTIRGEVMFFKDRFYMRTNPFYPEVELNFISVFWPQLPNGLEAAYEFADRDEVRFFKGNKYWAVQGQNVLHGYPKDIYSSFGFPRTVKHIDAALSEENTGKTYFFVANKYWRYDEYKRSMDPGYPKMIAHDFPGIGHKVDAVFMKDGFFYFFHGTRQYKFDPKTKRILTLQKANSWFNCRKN
# Sequence of Mitogen-activated protein kinase 3 (Homo sapiens) (P27361 whole entry, looked up): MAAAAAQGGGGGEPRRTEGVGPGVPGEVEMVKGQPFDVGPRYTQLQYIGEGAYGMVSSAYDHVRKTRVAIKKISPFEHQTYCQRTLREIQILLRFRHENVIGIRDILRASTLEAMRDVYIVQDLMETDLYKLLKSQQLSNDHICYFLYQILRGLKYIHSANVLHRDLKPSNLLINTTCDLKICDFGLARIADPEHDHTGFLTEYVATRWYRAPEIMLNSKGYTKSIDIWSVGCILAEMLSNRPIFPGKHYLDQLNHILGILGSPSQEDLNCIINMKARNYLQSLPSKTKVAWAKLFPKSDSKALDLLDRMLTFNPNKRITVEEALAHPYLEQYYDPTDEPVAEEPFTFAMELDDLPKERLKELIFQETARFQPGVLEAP
# Sequence of human MET Proto-Oncogene, Receptor Tyrosine Kinase (MET), MET (gene 4233) (P08581 whole entry, looked up): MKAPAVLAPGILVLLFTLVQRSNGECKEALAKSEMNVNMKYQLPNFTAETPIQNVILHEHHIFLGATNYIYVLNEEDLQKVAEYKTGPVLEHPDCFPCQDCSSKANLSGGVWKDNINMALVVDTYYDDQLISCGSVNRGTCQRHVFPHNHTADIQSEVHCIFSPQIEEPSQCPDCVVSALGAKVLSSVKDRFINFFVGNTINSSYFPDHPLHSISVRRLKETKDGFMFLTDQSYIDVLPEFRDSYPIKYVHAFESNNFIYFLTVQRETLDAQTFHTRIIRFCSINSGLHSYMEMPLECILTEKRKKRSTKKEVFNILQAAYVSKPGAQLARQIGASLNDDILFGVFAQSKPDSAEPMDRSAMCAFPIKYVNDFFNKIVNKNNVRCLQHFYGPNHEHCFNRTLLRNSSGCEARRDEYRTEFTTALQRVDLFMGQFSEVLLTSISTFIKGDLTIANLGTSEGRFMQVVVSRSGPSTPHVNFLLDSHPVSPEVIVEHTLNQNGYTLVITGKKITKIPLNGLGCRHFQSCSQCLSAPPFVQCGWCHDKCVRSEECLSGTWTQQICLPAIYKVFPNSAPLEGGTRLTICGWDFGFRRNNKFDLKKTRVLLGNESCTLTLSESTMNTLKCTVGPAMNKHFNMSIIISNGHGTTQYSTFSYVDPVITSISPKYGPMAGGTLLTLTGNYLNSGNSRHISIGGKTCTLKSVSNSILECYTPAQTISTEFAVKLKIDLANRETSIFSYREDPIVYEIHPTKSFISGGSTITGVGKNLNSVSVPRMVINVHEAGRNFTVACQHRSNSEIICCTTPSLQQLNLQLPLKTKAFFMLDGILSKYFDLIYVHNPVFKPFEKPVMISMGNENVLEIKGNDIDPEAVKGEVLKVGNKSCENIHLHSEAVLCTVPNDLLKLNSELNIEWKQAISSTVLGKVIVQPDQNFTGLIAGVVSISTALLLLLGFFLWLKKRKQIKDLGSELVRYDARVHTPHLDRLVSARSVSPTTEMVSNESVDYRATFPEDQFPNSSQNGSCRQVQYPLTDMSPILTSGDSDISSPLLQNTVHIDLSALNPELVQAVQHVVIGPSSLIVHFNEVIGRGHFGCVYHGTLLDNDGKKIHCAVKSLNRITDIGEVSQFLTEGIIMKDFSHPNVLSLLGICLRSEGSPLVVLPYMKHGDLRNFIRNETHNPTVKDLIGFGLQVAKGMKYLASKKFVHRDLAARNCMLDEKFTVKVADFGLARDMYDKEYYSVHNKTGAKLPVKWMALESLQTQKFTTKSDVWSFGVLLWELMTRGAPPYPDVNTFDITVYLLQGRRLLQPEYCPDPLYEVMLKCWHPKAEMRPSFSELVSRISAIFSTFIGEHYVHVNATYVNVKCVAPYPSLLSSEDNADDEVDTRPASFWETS
# Sequence of human Matrix Metalloproteinase-3 (MMP3), MMP3 (gene 4314) (P08254 whole entry, looked up): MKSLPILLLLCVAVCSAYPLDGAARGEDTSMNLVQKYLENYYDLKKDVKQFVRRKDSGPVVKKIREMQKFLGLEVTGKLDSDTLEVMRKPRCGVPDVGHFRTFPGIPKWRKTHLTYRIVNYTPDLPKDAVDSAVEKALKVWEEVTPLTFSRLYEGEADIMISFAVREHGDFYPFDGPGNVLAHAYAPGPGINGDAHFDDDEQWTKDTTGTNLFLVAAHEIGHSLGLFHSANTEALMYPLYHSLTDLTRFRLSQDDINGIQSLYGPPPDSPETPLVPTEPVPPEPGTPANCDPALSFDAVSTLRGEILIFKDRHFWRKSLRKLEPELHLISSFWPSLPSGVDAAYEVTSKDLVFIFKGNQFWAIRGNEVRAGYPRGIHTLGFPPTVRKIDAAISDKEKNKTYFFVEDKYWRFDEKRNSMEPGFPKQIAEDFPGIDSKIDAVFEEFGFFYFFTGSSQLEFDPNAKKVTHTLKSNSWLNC
# Sequence of human p21 Activated Kinase 4 (PAK4), PAK4 (gene 10298) (O96013 whole entry, looked up): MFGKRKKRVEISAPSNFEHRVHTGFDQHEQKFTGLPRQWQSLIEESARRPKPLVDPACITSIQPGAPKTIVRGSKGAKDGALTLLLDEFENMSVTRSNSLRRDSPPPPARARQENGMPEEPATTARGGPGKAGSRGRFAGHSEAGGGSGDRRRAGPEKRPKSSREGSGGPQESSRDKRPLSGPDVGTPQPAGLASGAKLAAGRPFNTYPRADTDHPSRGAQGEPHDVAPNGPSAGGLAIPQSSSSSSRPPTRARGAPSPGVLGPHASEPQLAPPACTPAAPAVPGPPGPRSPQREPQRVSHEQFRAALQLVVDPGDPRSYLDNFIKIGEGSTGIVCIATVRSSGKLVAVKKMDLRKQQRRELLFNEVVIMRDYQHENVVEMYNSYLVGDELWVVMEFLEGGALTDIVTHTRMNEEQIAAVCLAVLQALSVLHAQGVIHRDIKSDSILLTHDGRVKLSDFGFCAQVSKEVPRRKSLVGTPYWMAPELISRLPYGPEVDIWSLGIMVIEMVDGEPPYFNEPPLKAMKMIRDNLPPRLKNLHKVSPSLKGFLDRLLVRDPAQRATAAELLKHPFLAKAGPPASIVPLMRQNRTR
smiles,measurement,setting,value
CCN(CC)c1ccccc1,outcome,[1],inactive
CC(Cc1ccc(OCC(=O)O)cc1)NCC(O)c1csc(C(F)(F)F)n1 (configuration not stated),outcome,[1],inactive
same,AC50,[2],2.3 µM (active)
same,outcome,[3],inactive
Nc1cc2c3c(c1)C(c1ccccc1)=N[C@@H](NC(=O)c1cccnc1)C(=O)N3CC2,outcome,[4],inactive
COP(=O)(O)OC,AC50,[3],9.97 µM (active)
O=[N+]([O-])c1ccccc1,outcome,[5],inactive
CC(C)(C)OOC(C)(C)C,outcome,[4],inactive
same,outcome,[6],inactive
same,outcome,[7],inactive
Cc1c([N+](=O)[O-])cc2c(c1[N+](=O)[O-])C(C)(C)CC2(C)C,AC50,[3],7.49 µM (active)
CCCN(CCC)c1c([N+](=O)[O-])cc(C(C)C)cc1[N+](=O)[O-],AC50,[8],8.62 µM (active)
CCOP(=S)(OCC)SCSCC,outcome,[9],inactive
same,outcome,[2],inactive
CSC(C)(C)C=NO,outcome,[9],inactive
same,AC50,[2],7.52 µM (active)
c1nc[nH]n1,outcome,[2],inactive
O=P(OCC(Br)CBr)(OCC(Br)CBr)OCC(Br)CBr (configuration not stated),AC50,[3],4.32 µM (active)
Nc1ccc(Cl)cc1,outcome,[3],inactive
CCCCC(CC)COP(=O)(Oc1ccccc1)Oc1ccccc1 (configuration not stated),AC50,[3],2.08 µM (active)
CCOc1ccc(C(C)(C)COCc2cccc(Oc3ccccc3)c2)cc1,outcome,[9],inactive
same,AC50,[2],36 µM (active)
same,outcome,[10],inactive
CCCCN(CCCC)N=O,outcome,[9],inactive
Cc1ccc(O)cc1C,AC50,[8],4.79 µM (active)
CCC1(c2ccccc2)C(=O)N=C(O)NC1=O (configuration not stated),AC50,[2],15.4 µM (active)
same,outcome,[3],inactive
